Compounds without any hit were thinned out: in the full panel of roughly 83,000, 20% have a hit.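 Interpretation: 100, growth as untreated; towards 0, rising growth inhibition; 0, no net growth; 0 to -100, cell death. Compounds scoring below 10 were considered active.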 Values without a mark were called inactive. Activity calls are given as the source filed them.
Key:
Assay in all cases: NCI-60 one-dose screen, 48 h (100 = growth as untreated, 0 = no growth, -100 = all killed)
Conditions in all cases: 10 µM
RPMI-8226 leukemia = test system: RPMI-8226 leukemia
OVCAR-8 ovarian = test system: OVCAR-8 ovarian
OVCAR-5 ovarian = test system: OVCAR-5 ovarian
OVCAR-4 ovarian = test system: OVCAR-4 ovarian
SK-OV-3 ovarian = test system: SK-OV-3 ovarian
IGROV1 ovarian = test system: IGROV1 ovarian
OVCAR-3 ovarian = test system: OVCAR-3 ovarian
HS 578T breast = test system: HS 578T breast
NCI/ADR-RES ovarian = test system: NCI/ADR-RES ovarian

| Compound | growth (RPMI-8226 leukemia) | growth (OVCAR-8 ovarian) | growth (OVCAR-5 ovarian) | growth (OVCAR-4 ovarian) | growth (SK-OV-3 ovarian) | growth (IGROV1 ovarian) | growth (OVCAR-3 ovarian) | growth (HS 578T breast) | growth (NCI/ADR-RES ovarian) |
| --- | --- | --- | --- | --- | --- | --- | --- | --- | --- |
| COc1cc(Cn2c(C(F)(F)F)cc3c(Cl)ncnc32)ccn1 | 6.17% (active) | -16% (active) | 93.7% | -58.4% (active) | 75.4% | -90.6% (active) | -52.4% (active) | 11.2% | 67.7% |
| CN1CCCN(Cc2ccc(C(=O)Nc3cccc(Nc4ccc5cc(O)ccc5n4)c3)cc2C(F)(F)F)CC1 | -20.5% (active) | 101% | 131% | 77.2% | 116% | 88.6% | 76.9% | 61.9% | 90.7% |
| O=C(c1ccc(Cl)cc1)C1[C@H](c2ccc(Br)cc2)[C@@H](c2ccccc2)NC12C(=O)Nc1ccc(Br)cc12 (stereo not given in full) | -6.16% (active) | -56.7% (active) | -91.2% (active) | -0.87% (active) | 2.89% (active) | -78.3% (active) | -89.7% (active) | -16.6% (active) | -85.6% (active) |
| Cc1ccc(C(=O)NCCCNc2nc(Nc3ccc(N4CCN(C)CC4)cc3)nc3ccsc23)cc1 | 10.1% | 29.2% | 69.1% | 39.6% | 92.9% | 69.2% | 31% | 66.9% | 46.5% |
| Cc1ccc(/C=C(\C#N)n2nnc3c(F)cccc32)cc1 | 6.26% (active) | -70.7% (active) | -7.34% (active) | 51.2% | 29.5% | 8.21% (active) | 0.864% (active) | 29.2% | 12.9% |
| CC1(C)CC[C@]2(C(=O)NCCCNCCCCNCCCN)CC[C@]3(C)C(=CC[C@@H]4[C@@]5(C)Cc6c([nH]c7ccccc67)C(C)(C)[C@@H]5CC[C@]43C)[C@H]2C1 | 68.3% | 98.6% | 91.1% | 102% | 66.6% | 77.3% | 118% | 93.6% | 93.2% |
| O=C(Cn1cc(CSc2nnc3oc4ccccc4n23)nn1)Nc1cccc(Cl)c1 | 48.5% | 74.9% | 87.8% | 63.4% | 54.3% | 78.7% | 78.5% | 66.6% | 53.4% |
| Cc1ccc(-c2ccc(SCC(=O)Nc3ccc(Cl)c(C(F)(F)F)c3)nn2)cc1 | 19.7% | 1.56% (active) | 39.1% | 62.4% | 46.6% | 30.1% | 2.46% (active) | 15.7% | -23.5% (active) |
| O=C(Nc1nc2ccc([N+](=O)[O-])cc2s1)Nc1cc(Cl)ccc1I | -40.9% (active) | -13.6% (active) | 15.1% | 0.91% (active) | -9.56% (active) | 13.8% | -21.2% (active) | -21.5% (active) | -34.5% (active) |
| O=C(O)CCCCCCCCCCN1C(=O)/C(=C/c2cnc(-c3ccccc3)s2)SC1=S | 86.5% | 61.4% | 109% | 96.1% | 130% | 95% | 102% | 117% | 57.5% |
| Brc1ccc(/C=C/c2n(Cc3ccc4ccccc4c3)c3ccccc3[n+]2Cc2ccc3ccccc3c2)cc1 | -56.8% (active) | -64% (active) | -91.1% (active) | -85.9% (active) |  | -68.4% (active) | -89.5% (active) | -43.6% (active) | 78.7% |
| COc1ccc([C@H]2C(C(=O)c3ccc(Cl)cc3)C3(N[C@@H]2c2ccccc2)C(=O)Nc2ccc(Br)cc23)cc1 (stereo not given in full) | -10.6% (active) | 14.9% | -20% (active) | 17.2% | 22.6% | 7.23% (active) | -30.8% (active) | -7.39% (active) | -27.2% (active) |
| COc1ccc(/C(C)=N/N=C2C(=O)N(C)c3ccc(Br)cc32)cc1S(N)(=O)=O | 79.3% | 27.4% | 81.4% | 48.4% | 58.8% | 71.5% | 69.6% | 39.7% | 68.2% |
| COc1cccc(C(N)=Nc2ccc(OCCCCCCn3cncn3)cc2)c1 | 16% |  | 28.2% | 60.7% | 29.6% | 31.4% | 16.2% | 26.4% | 13.5% |
| NC(=Nc1ccc(OCCCCCCCCn2ccnn2)cc1)c1ccccc1 |  |  | 24.9% | 57.1% | 21.2% | 28.9% | 25.3% | 40.7% |  |

— PubChem BioAssay (NCI)
